Screens from PubChem.
Most compounds without a hit are left out; they make up all but 27% or so of the library.
CYP2C19 inh – inhibitors of human CYP2C19; CYP2C19 Supersomes, luciferin-H EGE luminescence, 30 min; P33261; AID 778; inhibition, % at 5 µM; 21% of 96,000 active;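 active = CYP2C19 inhibition above a set limit at 5 µM in the primary screen, cut at about 50% in these data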;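 also: plate controls were negative control wells for no effect and 2.5 mM tranylcypromine positive control for full effect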
PTK2B oligo ant – antagonists of human Pyk2 oligomerization; Q14289; 0.83% of 99,000 active; Q293 cells, Pyk2 FERM NanoBiT luminescence; hits give low values; z-score (the deposit names both 25 µM and 10 µM); AID 1347419;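 active = Z-score of -3 or lower, scaled per plate to the spread of control and sample wells; inactive = z-score above -3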;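 also: negative z-score means lost luminescence so less FERM oligomerization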
CYP2C9 act – activators of human CYP2C9. AID 1024. 1.4% of 96,000 active. recombinant CYP2C9, luciferin-H conversion, luminescence; hits give high values; factor 1 = untreated enzyme, 0 = blocked. P11712. activation factor at 5 µM;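 active = activation factor of 2 or more for CYP2C9 at a 5 µM dose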;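 also: 0 = sulfaphenazole-blocked wells and 1 = vehicle-only wells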
Target sequence (P11712 whole entry, looked up): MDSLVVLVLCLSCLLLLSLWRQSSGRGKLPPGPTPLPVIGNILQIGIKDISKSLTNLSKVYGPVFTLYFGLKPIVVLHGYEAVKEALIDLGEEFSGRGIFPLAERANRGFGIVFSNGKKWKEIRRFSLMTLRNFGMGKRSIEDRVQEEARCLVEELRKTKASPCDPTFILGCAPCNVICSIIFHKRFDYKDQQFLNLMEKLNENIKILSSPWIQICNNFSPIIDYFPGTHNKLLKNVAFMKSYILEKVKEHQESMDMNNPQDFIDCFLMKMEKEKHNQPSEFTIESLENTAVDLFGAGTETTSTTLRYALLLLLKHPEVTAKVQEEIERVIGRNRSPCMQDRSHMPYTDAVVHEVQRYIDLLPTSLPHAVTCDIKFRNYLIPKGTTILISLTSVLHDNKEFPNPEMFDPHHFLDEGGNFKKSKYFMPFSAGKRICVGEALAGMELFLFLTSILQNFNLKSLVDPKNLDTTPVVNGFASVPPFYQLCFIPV
Cav32 inh – blocks human Cav3.2 T-type calcium channel; O95180; Cav3.2-expressing cells, Fluo-4 calcium fluorescence FDSS; hits give low values; B-score at 10 µM; 4% of 100,000 active;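 active = single-dose well whose peak fluorescence ratio is a statistical outlier from its plate by either plate-standardised score or position-corrected B-score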
CYP2C9 inhib – blocks human cytochrome P450 2C9 | 20% of 96,000 active | inhibition, % at 5 µM | P11712 | CYP2C9 Supersomes, luciferin-H conversion, luminescence;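 active = blocking of liver enzyme CYP2C9 beyond about 50% at 5 µM, limit read from the data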
CYP2C19 act – increases human CYP2C19 enzyme activity; P33261; recombinant CYP2C19, luciferin-H EGE luminescence; hits give high values; 0 = fully inhibited enzyme, 1 = untreated enzyme; activation factor at 5 µM; 96,000 tested, under 10 active; AID 1025;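 active = activation factor of at least 2 at 5 µM in the primary screen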;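 also: 0 = wells with 2.5 mM tranylcypromine and 1 = vehicle-only wells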
An asterisk follows results filed as active; nt = no result given.

SMILES	CYP2C19 inh	PTK2B oligo ant	CYP2C9 act	Cav32 inh	CYP2C9 inhib	CYP2C19 act
O=C(CSc1nnc(-c2ccco2)n1Cc1ccccc1)c1ccc(F)cc1	96*	-0.63	0.1	-1.4	92*	0
CCN(c1ccccc1)S(=O)(=O)c1ccc(C(=O)Nc2nnc(COC)o2)cc1	-8	-2.3	0.3	nt	70*	1.1
O=C(Nc1nccs1)c1cccc(S(=O)(=O)N2CCOCC2)c1	nt	0.43	nt	0.019	nt	nt
Cc1cnc(NC(=O)COc2ccccc2)s1	66*	-0.42	0.7	0.63	34	0.3
COC(=O)c1sc(N)c(C(=O)OC)c1CSc1nnc(-c2ccccc2Cl)n1C	100*	1	0	-0.91	97*	0
COCC(O)CSc1nc(C)[nH]c1[N+](=O)[O-] (configuration not stated)	-10	0.37	1.2	1.3	-19	1.1
COc1nc(Nc2ccc([N+](=O)[O-])cc2)nc(NC(C)C)n1	nt	-1	nt	nt	nt	nt
COc1ccc(C2C(C#N)=C(N)OC3=C2C(=O)CCC3)c(OC)c1OC (configuration not stated)	20	1.3	0.8	0.28	22	0.8
CCN(CCNC(=O)Cn1cc2c(n1)CCCC2)c1ccccc1	72*	nt	0.3	-0.38	69*	0.3
N#Cc1sc(=O)[nH]c1Cl	nt	nt	nt	0.031	nt	nt
COC(=O)c1ccc(COC(=O)c2ccc(CS(=O)(=O)c3ccc(C)cc3)cc2)cc1	0	0.57	0.6	-0.15	43	1
COC(C)(C)[C@H](O)COc1c2ccoc2cc2oc(=O)ccc12	nt	nt	nt	0.78	nt	nt
CCOC(=O)c1nc(Nc2ccc(C)cc2)c2ccccc2n1	71*	-0.93	0.3	1.9	66*	0.3
Cc1nnc(NC(=O)CSc2ncnc3scc(-c4ccccc4)c23)s1	-8	-1.7	0.8	1.7	19	1.1
CCOC(=O)c1ccc2c(c1)nc(SCC(=O)c1ccco1)n2CC	21	-0.74	0.3	0.04	69*	0.8
CC(=O)N1CCc2cc(S(=O)(=O)CCC(=O)O)ccc21	0	0.57	0.9	nt	8	1
COc1ccc(COC(=O)c2ccc(N3CCCC3=O)cc2)cc1F	45	0.01	0.4	-1.2	61*	0.5
O=C(OCC(=O)N1CCCc2ccccc21)C1CCN(S(=O)(=O)c2cccs2)CC1	31	0.91	0.9	-0.36	11	0.7
CCOC(=O)c1nnn(-c2nonc2N)c1CNc1ccccc1	7	-0.38	0.5	-0.95	53*	0.9
COc1cc(C(=O)Nc2nnc(CC(=O)N3CCOCC3)s2)cc(OC)c1OC	-6	-0.7	0.8	0.086	19	1.1
CC(C)(C)c1csc(NC(=O)Cn2cnc3ccccc3c2=O)n1	-8	-1.2	0.9	nt	12	1.1
CN(C)C(=O)COC(=O)c1cc(Cl)cc(Cl)c1N	26	1.8	1.3	nt	-29	0.7
O=C(CC1(O)C(=O)Nc2ccc(Br)cc21)c1ccc2c(c1)OCO2 (configuration not stated)	76*	-0.13	0.3	-0.38	75*	0.2
COc1ccc(C2Nc3ccccc3C(=O)N2Cc2ccco2)cc1COc1ccc([N+](=O)[O-])cc1 (configuration not stated)	39	-1.1	0	nt	96*	0.6
Cc1ccc(OCC(O)CNS(=O)(=O)c2ccccc2C(=O)O)cc1 (configuration not stated)	nt	0.05	nt	-1.4	nt	nt
SMILES	CYP2C19 inh	PTK2B oligo ant	CYP2C9 act	Cav32 inh	CYP2C9 inhib	CYP2C19 act
Cc1sc2nc(CN(C(=O)NC3CCCCC3)C3CCCC3)[nH]c(=O)c2c1C	nt	-2	nt	-0.013	nt	nt
CN(C)/C=C(\C#N)C(=O)c1cccc(Oc2ccc(Br)cc2)c1	92*	0.69	0.7	-4.2*	29	0.1
COc1ccc(C(=O)C(OC(=O)c2ccccc2)c2ccccc2)cc1 (configuration not stated)	59*	-1.3	0.3	nt	70*	0.4
COC(=O)c1cc(O)cc(OC)c1Oc1cc(C)cc(O)c1C(=O)O	nt	nt	nt	0.084	nt	nt
O=C(CCn1nc(-c2ccccc2)c2ccccc2c1=O)N1CCN(c2ccccc2)CC1	90*	-0.71	0.1	-5.3*	85*	0.1
Cc1c(NC(=O)CCCCCN2C(=O)C3C4C=CC(C4)C3C2=O)c(=O)n(-c2ccccc2)n1C (configuration not stated)	-15	nt	0.9	0.17	10	1.2
CCOC(=O)C1CCN(S(=O)(=O)c2cc(Br)cc3c2N(C(=O)C2CC2)CC3)CC1	60*	1.2	0.6	1.1	35	0.4
COc1ccc(NS(=O)(=O)c2cc(C)ccc2NC(=O)c2cc(C)oc2C)cc1	71*	0.17	0.8	-6.9*	24	0.3
COc1cccc(/C=N/NC(=O)C(=O)N2CCCC2)c1OC	-16	1.4	1	nt	-3	1.2
N#CC(c1ccc(Cl)cc1)c1ccc2c(C(F)(F)F)cc(C(F)(F)F)nc2n1 (configuration not stated)	77*	-2.5	0.2	-2.5	76*	0.2
O=C(c1ccccc1-c1nc(-c2ccc(Cl)cc2)no1)N1CCCC1	43	-0.77	0.2	-2.2	78*	0.6
COCCNC(=O)c1cc2c(-c3ccc(Cl)cc3)nn(C)c2s1	20	nt	0.9	1.1	9	0.8
O=C1c2ccccc2C(Nc2ccc(F)cc2F)N1CCN1CCOCC1 (configuration not stated)	14	nt	1.2	0.73	-17	0.9
O=C(c1ccccc1)c1ccc2nc[nH]c2c1	57*	-0.8	0.6	0.27	40	0.4
N/C(CCN1CCCCC1)=N/O	-1	0.65	1.1	-0.14	-11	1
Cn1c(=O)c2c(nc(OCc3ccc4c(c3)OCO4)n2Cc2ccccc2Cl)n(C)c1=O	56*	-0.05	0.9	0.093	10	0.4
CS(=O)(=O)Nc1ccc(Cc2ccc(NS(C)(=O)=O)cc2)cc1	26	1.2	0.5	0.62	52*	0.7
COc1ccc(-n2c(COc3ccccc3)nnc2SCc2ccc(C#N)cc2)cc1	96*	-1.2	0.1	-2.8	93*	0
CCN(CC)c1nc2ccccc2nc1C(C#N)C(=O)NCCc1ccccc1 (configuration not stated)	13	-0.09	0.5	-3.7	54*	0.9
O=C(CCn1cccc1)NCc1ccc(Cl)cc1	64*	0.49	1	-0.055	-4	0.4
O=C(Nn1cnnc1)c1ccccc1CCc1ccccc1	20	1.2	0.6	0.4	36	0.8
CC(=O)c1ccc(OC(=O)N(c2ccccc2)c2ccccc2)cc1	56*	0.12	0.3	-1.2	70*	0.4
Cc1ccc(S(=O)(=O)Oc2ccc(/C=C(/NC(=O)c3ccccc3)C(=O)Nc3ccccc3)cc2)cc1	33	-0.13	0.4	-5*	59*	0.7
Cc1nc(CNS(=O)(=O)c2cc(C)c(C)cc2C)cs1	87*	-0.36	1.6	-0.76	-62	0.1
COc1ccc(-c2c(C)nn3c(N4CCN(Cc5ccccc5)CC4)cc(C)nc23)cc1OC	68*	nt	0.2	1.7	85*	0.3
CCOC(=O)N1CCN(C(=O)c2cc3cc(Br)ccc3oc2=O)CC1	13	nt	1	-0.044	2	0.9
